# This is a sample that favours compounds with a hit; in the whole collection about 27% have one here.
# Cav32 inh: Cav3.2 calcium influx blockers – cell-based, Fluo-4 calcium fluorescence, FDSS, MLSMR library, primary screen; Cav3.2-expressing cells; stronger effect = lower value; 100,000 compounds, 4% hits; AID 449739, 2010; B-score at 10 µM; Voltage-dependent T-type calcium channel subunit alpha-1H (Homo sapiens), O95180;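 active means single-dose well whose peak fluorescence ratio is a statistical outlier from its plate by either plate-standardised score or position-corrected B-score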
# CYP2C19 inh: blockers of cytochrome P450 2C19 activity – biochemical, luminescence, ADME assay, primary screen; P33261; CYP2C19 Supersomes, luciferin-H EGE luminescence, 30 min; inhibition, % at 5 µM; 96,000 compounds, 21% hits; AID 778, 2007;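 active means CYP2C19 inhibition above a set limit at 5 µM in the primary screen, cut at about 50% in these data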
# CYP2C9 inhib: blockers of cytochrome P450 2C9 activity – biochemical, luminescence, ADME assay, primary screen; P11712; CYP2C9 Supersomes, luciferin-H conversion; inhibition, % at 5 µM; 96,000 compounds, 20% hits; AID 777, 2007;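 active means blocking of liver enzyme CYP2C9 beyond about 50% at 5 µM, limit read from the data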
# CYP2C19 act: human CYP2C19 activators, primary screen, biochemical, luminescence; 96,000 tested, under 10 active; activation factor at 5 µM; recombinant CYP2C19, luciferin-H EGE luminescence; stronger effect = higher value; 0 = fully inhibited enzyme, 1 = untreated enzyme; Cytochrome P450 2C19 (Homo sapiens), P33261;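 active means activation factor of at least 2 at 5 µM in the primary screen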
# CYP2C9 activ: human CYP2C9 activators, primary screen, biochemical, luminescence; Cytochrome P450 2C9 (Homo sapiens), P11712; recombinant CYP2C9, luciferin-H conversion; stronger effect = higher value; factor 1 = untreated enzyme, 0 = blocked; activation factor at 5 µM; 96,000 compounds, 1.4% hits;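 active means activation factor of 2 or more for CYP2C9 at a 5 µM dose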
# Numbers stand for hits; 0 = inactive; - = no result shown.
SMILES,Cav32 inh,CYP2C19 inh,CYP2C9 inhib,CYP2C19 act,CYP2C9 activ
CC(=O)NC(Cc1c[nH]c2ccccc12)C(=O)Nc1ccc2c(c1)OCO2 (configuration not stated),-,0,0,0,0
CCN(CC)c1ccc(NC(=O)c2ccco2)c(C)c1,0,0,0,0,0
COc1ccc(OC)c(N(CC(=O)NCc2cccnc2)S(C)(=O)=O)c1,0,71,0,0,0
COCCNc1nc(SCC(=O)N2CCN(c3ccccc3)CC2)nc2ccccc12,0,-,-,-,-
CC(=O)Nc1ccc(NC(=O)C2CC(=O)N=C(N)S2)cc1 (configuration not stated),-,0,0,0,0
C=CCNC(=S)NNC(=O)c1cccn(Cc2cccc(Cl)c2)c1=O,0,0,0,0,0
CCOC(=O)c1sc(/N=C/c2c(C)[nH]n(-c3ccccc3)c2=O)c(C#N)c1C,-,0,0,0,0
COC(=O)CN1C(=O)S/C(=C/c2cc(C)n(C)c2C)C1=O,0,0,51.0,0,0
C=C(C)Cn1c(C2CC(=O)N(Cc3ccccc3)C2)nc2ccccc21 (configuration not stated),0,55,71,0,0
CCOC(=O)N1CCN(C(=O)c2ccc(N(Cc3ccccc3)S(C)(=O)=O)cc2)CC1,0,68,90,0,0
Cn1c(SCc2ccccc2Cl)nc(C(F)(F)F)cc1=O,0,0,0,0,0
CCCN(CCO)Cc1ccc(F)c(Br)c1,0,0,0,0,0
Cc1cc(C)c(S(=O)(=O)c2ccccc2)c(Cl)n1,0,69,0,0,3.2
O=C(CSc1nnc(-c2cc3ccccc3cc2O)n1Cc1ccco1)N1CCc2ccccc2C1,-5.1,57.2,80.6,0,0
Cc1ccc(/C=C(\C#N)c2nc3ccccc3[nH]2)s1,0,0,0,0,0
CC(C)(C)C(=O)Nc1c2c(nc3c1CCC3)CCCC2,0,0,0,0,0
CCn1c2ccccc2c2cc(/C=N/NC(=O)c3cccc(C)c3)ccc21,-4.2,0,0,0,0
NC(=O)CNC(=O)C1CCCc2c1[nH]c1ccc(Cl)cc21 (configuration not stated),0,0,50.1,0,0
CC(=NCc1ccccc1)C1=C(O)COC1=O,0,0,0,0,0
COCCCNS(=O)(=O)c1ccc(S(=O)(=O)N2CCCC2)cc1,0,0,0,0,0
COc1ccccc1-c1nc(C#N)c(N2CCN(Cc3ccccc3)CC2)o1,0,0,0,0,0
O=C(NCc1ccc(F)cc1)c1cc(S(=O)(=O)N2CCOCC2)ccc1F,-5.24,0,0,0,0
Cc1ccc(CN(CC(=O)N/N=C/c2ccco2)S(=O)(=O)c2ccc(C)cc2)cc1,0,100,90,0,0
COc1ccc(-c2nnc(SC(C)C(=O)NCc3ccc4c(c3)OCO4)n2Cc2ccco2)cc1 (configuration not stated),-5.3,0,0,0,0
CS(=O)(=O)N(CC(=O)NCc1ccncc1)c1ccc(Cl)c(Cl)c1,0,100,99,0,0
SMILES,Cav32 inh,CYP2C19 inh,CYP2C9 inhib,CYP2C19 act,CYP2C9 activ
OC(COCc1ccc(Cl)cc1)CN1CCN(CC(O)COCc2ccc(Cl)cc2)CC1 (configuration not stated),0,0,0,0,0
CCCc1nnc(NC(=O)c2c(O)c3cccc4c3n(c2=O)CCC4)s1,0,0,0,0,0
CC1CCCC(NC(=O)COC(=O)COc2ccc(Cl)cc2)C1C (configuration not stated),0,0,0,0,0
CCN(CC)c1ccc(NC(=O)c2ccc(Br)o2)c(C)c1,0,0,0,0,2.4
CNC(=O)CSc1nc2c(c(=O)n(C)c(=O)n2C)n1Cc1ccc(C)cc1,0,0,0,0,0
COC(=O)C1=C(C)N(c2ccc(F)c(Cl)c2)C(=O)C1,0,0,52.0,0,0
O=C1C2CC=CCC2C(=O)N1c1n[nH]c(CCc2ccccc2)n1 (configuration not stated),0,0,0,0,0
COc1ccccc1-c1cc(C(=O)NC(C)C)no1,0,0,0,0,4
Cc1ccccc1NC(=O)C1CCCN1S(=O)(=O)c1cccc2cccnc12 (configuration not stated),0,67.0,95.5,0,0
Cn1cccc1Cc1nnc(SCC(=O)N2CCc3ccccc32)n1CCc1ccccc1,-8.7,0,0,0,0
O=c1[nH][nH]c(-c2ccccc2)c1C=Nc1ccc(Cl)cc1,0,0,0,0,0
CCOC(=O)c1c(C)[nH]c(C(=O)CSc2nc3ccccc3o2)c1C,0,0,0,0,0
Cn1c2ccccc2c2ncn(CCCN3CCOCC3)c(=O)c21,0,0,0,0,0
N#Cc1cc(-c2ccc(Cl)cc2)cnc1Sc1ccc(F)cc1,0,0,0,0,0
Cc1cccc(C)c1NC(=O)C1CCCN(CCCc2ccccc2)C1 (configuration not stated),0,0,0,0,0
O=C(COC(=O)c1ccccc1)NCc1ccco1,0,0,0,0,0
Oc1ccc(C=Nc2ccc3ncccc3c2)c(O)c1,-,56,0,0,0
CCOC(=O)N1CCN(C(=O)CN(c2ccc(Cl)c(C(F)(F)F)c2)S(C)(=O)=O)CC1,0,56,0,0,0
CCn1c(SCC(=O)Nc2ccc3c(c2)OCCO3)nnc1-c1cccs1,0,0,52,0,0
COc1ccccc1NC(=O)C/C(N)=N/O,0,0,0,0,0
CCCCC1CC(C)(C(=O)CSc2nc3ccccc3s2)OC1=O (configuration not stated),0,0,78,0,0
Cc1cccc(NC(=O)CN2C(=O)COc3ccc(Cl)cc32)c1C,-5.3,88,0,0,0
O=C(NC1CCCC1)C1CCCN(S(=O)(=O)c2ccc(-n3cnnn3)cc2)C1 (configuration not stated),0,0,0,0,0
COc1ccc(/C=C2\CN(Cc3ccccc3)C/C(=C\c3ccc(OC)cc3OC)C2=O)c(OC)c1,-,0,0,0,0
O=C(O)c1cc(S(=O)(=O)Nc2ccc3oc(=O)sc3c2)ccc1O,0,0,85,0,0
SMILES,Cav32 inh,CYP2C19 inh,CYP2C9 inhib,CYP2C19 act,CYP2C9 activ
N#CCC(=O)NN=C1CCCCCCCCCCC1,0,0,0,0,0
CN(C)c1nc2c(c(=O)n(C)c(=O)n2C)n1Cc1ccccc1,0,0,0,0,0
CCOC(=O)C1=C(C)N(c2ccc(C)cc2)C(=O)/C1=C\c1cccs1,0,0,0,0,0
COC(=O)[C@@H]1C[C@H]1[C@@H](NC(=O)c1cc(C)on1)c1ccccc1,0,-,-,-,-
CC(C)(C)N1CC2([N+](=O)[O-])CN(C(C)(C)C)CC([N+](=O)[O-])(C1)C2,0,0,0,0,0
O=P(c1ccccc1)(c1ccccc1)C(c1ccco1)N1CCOCC1 (configuration not stated),0,0,0,0,0
Cc1occc1-c1nnc(SCC(=O)N2CCOCC2)n1Cc1ccco1,0,0,0,0,0
CCOC(=O)c1c(C)c(-c2ccccc2)n(CC(=O)N2CCCC2)c1C,0,87.7,0,0,0
CC(/C=N/n1cnnc1)=C\c1ccccc1,0,94,0,0,0
COc1ccc(/C(N)=N/OC(=O)Cc2ccc(OC)c(OC)c2)cc1,0,0,65,0,0
